{
  "source": "PubChem BioAssay AID1159524",
  "about": "(National Center for Advancing Translational Sciences (NCATS), 2015)",
  "note": "In all, about 410,000 compounds went through this assay and about 5,100 (1.2%) were called active. Where a call stands in place of a potency, no number is given. Roughly 8% stayed inconclusive and do not appear here. The call rests on the fitted dose curve; tested in HEK293T cells. The sample as a whole holds a higher share of actives than the screen did. Potency means the concentration at half of the fitted maximal effect.",
  "data": [
    {"experiment": "High Throughput Screening for Foot and Mouth Disease Virus Antivirals; further: read-out not given here; nearly all actives have a fitted effect of over 45% in size", "conditions": "FMDV antiviral cell-based qHTS; series mostly up to 57.9 µM", "values": [
      {"smiles": "COCCn1c(=O)c(CCc2ccccc2)nc2cnc(N3CCNCC3)nc21", "Potency": "inactive"},
      {"smiles": "O=C(Nc1ccc(S(=O)(=O)N2CCOCC2)cc1)c1ccc2ncsc2c1", "Potency": "inactive"},
      {"smiles": "Cc1ccc(CS(=O)(=O)CCC(=O)NC2CC2)cc1", "Potency": "inactive"},
      {"smiles": "COc1cc(OC)c2c(c1Cl)OC1(C2=O)C(O)=CC(=O)CC1C", "note": "(stereo unspecified)", "Potency": "inactive"},
      {"smiles": "COc1cccc(COc2ccc(N(C)S(=O)(=O)c3ccccc3)cc2)c1", "Potency": "inactive"},
      {"smiles": "N#Cc1cccc(-c2nc3cnc(N4CCNCC4)nc3n(C3CC3)c2=O)c1", "Potency": "inactive"},
      {"smiles": "CCn1c(CSc2nc(C)cc(C)n2)nnc1SCC(N)=O", "Potency": "inactive"},
      {"smiles": "CC(=O)OCC(=O)C1CCC2C3CCC4=CC(=O)CC[C@@]4(C)C3CC[C@]12C", "note": "(stereo partly specified)", "Potency": "inactive"},
      {"smiles": "OC(COc1ccc(CN2CCSCC2)cc1)CN1CCCCC1", "note": "(stereo unspecified)", "Potency": "inactive"},
      {"smiles": "Cc1ccn(CCC(=O)N2c3ccccc3CC2C)n1", "note": "(stereo unspecified)", "Potency": "inactive"},
      {"smiles": "COc1cc(C(=O)NNC(=O)c2ccc(S(=O)(=O)N3CCCCC3)cc2)cc(OC)c1OC", "Potency": "inactive"},
      {"smiles": "CCc1ccccc1NC(=O)Cn1c(=O)n(CC2CCC(C(=O)NCCc3ccccc3)CC2)c(=O)c2ccccc21", "note": "(stereo unspecified)", "Potency": "inactive"},
      {"smiles": "CCOc1ccc(OCC)c(Nc2nc3ccccc3n3nnnc23)c1", "Potency": "inactive"},
      {"smiles": "Cc1cccc(N2CCC(NCc3c(C(=O)N4CCCCC4)nc4c(C)cccn34)CC2)c1", "Potency": "inactive"},
      {"smiles": "c1ccc(Cc2nn3c(Cn4cnc5ccccc54)nnc3s2)cc1", "Potency": "14.1 µM (active)"},
      {"smiles": "CCN(CCCCOC(=O)c1ccc(OC)c(OC)c1)C(C)Cc1ccc(OC)cc1", "note": "(stereo unspecified)", "Potency": "inactive"},
      {"smiles": "CCCCOC(=O)CNc1nnc(SCC(=O)OCC)[nH]c1=O", "Potency": "39.8 µM (active)"},
      {"smiles": "COCCNc1cc(-c2c(C)noc2C)ncn1", "Potency": "inactive"},
      {"smiles": "COCC(=O)N1CCC2(CCCN(c3ccccc3)C2)CC1", "Potency": "inactive"},
      {"smiles": "FC(F)(F)c1ccccc1-c1nc(-n2ccnc2)c2ccccc2n1", "Potency": "inactive"},
      {"smiles": "Cc1ccc(Cn2cc(CCC(=O)NCc3ccc(OC(C)C)cc3)c3ccccc32)cc1", "Potency": "inactive"},
      {"smiles": "CC(C)OCCCNc1ncnc2c1[nH]c1ccc(F)cc12", "Potency": "39.8 µM (active)"},
      {"smiles": "COc1cc(=O)n2c(c1C(=O)N(C)Cc1nonc1C)CCN(C(=O)c1ccc(C)cc1C)CC2", "Potency": "inactive"},
      {"smiles": "Cc1ccc2nc(-c3ccc(C)c(NC(=O)Cc4ccccc4)c3)oc2c1", "Potency": "inactive"},
      {"smiles": "Cc1cc(N2C(=O)c3ccc(C(=O)NCc4ccccc4)cc3C2=O)no1", "Potency": "inactive"},
      {"smiles": "CCOc1cc(/C=C(/C#N)c2ccc(Cl)cc2)cc(Cl)c1OCC(=O)O", "Potency": "8.91 µM (active)"},
      {"smiles": "CC(C)S(=O)(=O)c1oc(-c2ccc(F)cc2)nc1S(=O)(=O)c1ccc(F)cc1", "Potency": "31.6 µM (active)"},
      {"smiles": "CCOc1ccc(N(CC)C(=O)c2noc3c2COc2ccc(C)cc2-3)cc1", "Potency": "inactive"},
      {"smiles": "C=CC(=O)c1ccc2ccccc2c1", "Potency": "inactive"},
      {"smiles": "COc1ccc(CNc2ncnc3ccc(-c4cccnc4)cc23)c(OC)c1", "Potency": "inactive"},
      {"smiles": "CCC1CN(CCNC(=O)c2ccsc2)Cc2cc(OC)ccc2O1", "note": "(stereo unspecified)", "Potency": "inactive"},
      {"smiles": "Cc1cccc2nc(CSc3nc4[nH]ncc4c(=O)n3-c3cccc(Cl)c3)cc(=O)n12", "Potency": "15.8 µM (active)"},
      {"smiles": "N#C/C(=C\\c1ccccc1F)c1nc2ccccc2c(=O)[nH]1", "Potency": "inactive"},
      {"smiles": "COc1ccc2c3c1OC1CC(O)C=C[C@@]31CCN(C)C2", "note": "(stereo partly specified)", "Potency": "inactive"},
      {"smiles": "CC(C)(c1ccc(OC[C@@H]2CO2)cc1)c1ccc(OC[C@H]2CO2)cc1", "Potency": "inactive"},
      {"smiles": "Cc1ccc(-c2cn3c(n2)sc2cc(C(=O)NCCCc4ccccc4)ccc23)cc1", "Potency": "inactive"},
      {"smiles": "COc1cc2c(cc1OC)C(Nc1ccc(S(N)(=O)=O)cc1)=NC(C)(C)C2", "Potency": "inactive"},
      {"smiles": "CCOc1cccc2sc(N3CCN(C(=O)C4CC4)CC3)nc12", "Potency": "inactive"},
      {"smiles": "COc1ccc(CNC(=O)c2ccc(-c3cccnc3)c3ccoc23)cc1OC", "Potency": "22.4 µM (active)"},
      {"smiles": "COc1ccc2[nH]cc(CCNc3nc(-c4cccc(NS(C)(=O)=O)c4)nc4ccccc34)c2c1", "Potency": "inactive"},
      {"smiles": "CCc1ccc(-c2nn(-c3ccccc3)cc2CSC(=N)N)cc1", "Potency": "39.8 µM (active)"},
      {"smiles": "COc1cccc(CNC(=O)Cn2c(=O)c3cccn3c3ccc(F)cc32)c1OC", "Potency": "inactive"},
      {"smiles": "Cc1ccc2c(C)nc(N3CCCC(C(=O)NC(C)(C)CO)C3)nc2c1", "note": "(stereo unspecified)", "Potency": "inactive"},
      {"smiles": "Cc1cccc(NC(=O)Cn2c(C(F)(F)F)nc3ccccc32)c1C", "Potency": "inactive"},
      {"smiles": "COc1cccc(N(CC(=O)NC2CCCC2)C(=O)CCCC(=O)Nc2ccccn2)c1", "Potency": "inactive"},
      {"smiles": "COc1cccc(C2C(C(=O)Nc3ccc(C)cc3C)=C(C)Nc3c(C(=O)Nc4ccccc4)cnn32)c1", "note": "(stereo unspecified)", "Potency": "inactive"},
      {"smiles": "COc1ccccc1CNC(=O)c1ccc(Cl)c(S(=O)(=O)N2CCCC2)c1", "Potency": "inactive"},
      {"smiles": "O=C(c1cnccn1)N1CCC[C@@]2(CCN(Cc3ccncc3)C2)C1", "Potency": "inactive"},
      {"smiles": "CC(OC(=O)CN1C(=O)C2CCCCC2C1=O)C(=O)Nc1ncc(Cl)cc1Cl", "note": "(stereo unspecified)", "Potency": "inactive"},
      {"smiles": "COc1ccc(-c2cc(-c3ccc(F)cc3)nc3c2COc2ccccc2-3)cc1", "Potency": "inactive"},
      {"smiles": "CCOc1ccc(CNC(=O)c2cccc(Nc3nc4ccccc4n4nnnc34)c2)cc1OC", "Potency": "7.08 µM (active)"},
      {"smiles": "COc1ccc(NC(C)=O)cc1NC(=O)CN1CCN(c2ccc(F)cc2)CC1", "Potency": "inactive"},
      {"smiles": "O=C(O)c1cc(S(=O)(=O)N(Cc2ccccc2)c2ccccc2)ccc1Cl", "Potency": "inactive"},
      {"smiles": "CCCCc1c(-c2ccc(Br)cc2)ncn1CCc1ccccc1OC", "Potency": "35.5 µM (active)"},
      {"smiles": "CCc1nc2c(OCc3cccc(OC)c3)cccn2c1N(C)C(=O)C(C)C", "Potency": "inactive"},
      {"smiles": "CC(=O)Oc1c2c(c3c(c1CC=C(C)C)O[C@@]14C(=CC5CC1C(C)(C)OC4(C/C=C(\\C)C(=O)O)C5=O)C3=O)OC(C)(CCC=C(C)C)C=C2", "note": "(stereo partly specified)", "Potency": "20 µM (active)"}
    ]}
  ]
}
